Source: PubChem BioAssay (NMMLSC)
BoNT-F LC inh – BoNT/F light chain protease inhibitors, primary screen, biochemical, flow cytometry, MLPCN library. AID 588497, 2011. Multiplex microsphere protease cleavage assay. inhibition, % at 10 µM. 360,000 tested, 0.22% active. Botulinum neurotoxin type F light chain protease (Clostridium botulinum); in the data active = inhibition above about 35%, passing the limit was not always enough; inconclusive = no clear call, values can overlap the other calls; note: plate controls were buffer without enzyme for full effect and enzyme alone for no effect
Autofluor counter – compound fluorescence in toxin protease inhibitor counterscreen; compound autofluorescence counterscreen, microsphere flow cytometry; active compounds read high; fluorescence intensity (no concentration beside the values); 360,000 tested, 3.1% active; AID 624483; in the data active = fluorescence intensity above about 16000; inconclusive = no clear call, values can overlap the other calls
BoNT A protease – BoNT/A light chain protease inhibitors, primary screen, biochemical, flow cytometry, MLPCN library; Botulinum neurotoxin type A light chain protease (Clostridium botulinum A str. ATCC 3502); multiplex microsphere protease substrate cleavage; inhibition, % at 10 µM; 360,000 tested, 0.17% active; AID 588499, 2011; note: plate controls were buffer without enzyme for full effect and enzyme alone for no effect
Anthrax LF inh2 – Bacillus anthracis LF protease inhibitors, primary screen, biochemical, multiplex microsphere, MLPCN library. multiplex microsphere protease cleavage assay. inhibition, % at 10 µM. 360,000 tested, 0.12% active. AID 588501, 2011; note: plate controls were buffer without enzyme for full effect and enzyme alone for no effect
* = called active by the depositor; ? = inconclusive. This is a sample that favours compounds with a hit; in the whole collection about 3.5% have one here. Cut-off read from the data, not from the text of the source, unless noted: active = inhibition above about 30%; inconclusive = no clear call, values can overlap the other calls; inactive = below that.

SMILES | BoNT-F LC inh | Autofluor counter | BoNT A protease | Anthrax LF inh2
COc1ccc(C(C)=O)cc1CN1C(=O)C(C)N(c2ccc(C)cc2)C1=O (stereo not drawn) | 4.8 | 18676* | ? | -6.6
CC=C1OC(n2cnc3c(N)ncnc32)C(O)C1O (stereo not drawn) | -10.0 | 6168 | -1.1 | -4.0
C=CCc1c(C)[nH]c(=O)[nH]c1=O | -2.0 | 4590 | -0.1 | -0.2
Cc1cccc(Nc2nc(N)nc(CN3CCN(C)CC3)n2)c1 | -4.1 | 23797* | -1.2 | -0.9
CCC(=O)c1cn(CC(=O)Nc2ccc(F)cc2)c2ccccc12 | 2.8 | 3733 | -0.2 | 2.9
CCOc1ccccc1/C=c1\sc2ncnn2c1=O | -0.5 | 21270* | ? | -4.1
O=C(NN1CCOCC1)c1cc(-c2ccc(Cl)c(Cl)c2)nc2ccccc12 | -14.8 | 2756 | -0.8 | -4.6
CC(C)OP(=O)(OC(C)C)C(NC(=O)c1ccc(Br)cc1)c1ccccc1 (stereo not drawn) | -1.2 | 21425* | -1.6 | -0.6
CCN(CC)c1ccc(/C=C2\CCC(/C=N/NC(=O)c3ccc(=O)n(C)c3)=C2N2CCOCC2)cc1 | -12.9 | 4169 | 1.7 | -3.3
CCOc1ncccc1C(=O)OCC(=O)Nc1cc(C)ccc1C | -0.8 | 23113* | -0.9 | -3.5
Cc1cc(C(=O)N2CCN(c3ccccc3Cl)CC2)c(C)o1 | 6.2 | 3680 | 1.5 | 5.0
CCc1nc2c(OCCOC)cccn2c1N(C)C(=O)c1ccco1 | -5.6 | 3764 | 0.0 | -7.4
O=[N+]([O-])c1cc(/C=N/OCc2c(Cl)cccc2Cl)ccc1N1CCOCC1 | -3.2 | 22744* | 1.1 | -6.0
Cn1ccnc1SCC(=O)Nc1cccc2ccccc12 | 3.1 | 19695* | -0.5 | -3.7
O=C(O)c1ccc(COc2c(F)c(F)c(F)c(F)c2F)o1 | 3.1 | 19586* | 2.3 | -0.9
CCCCCc1nc2ccccc2c(=O)n1-c1ccc(Cl)cc1[N+](=O)[O-] | -6.0 | 23302* | -2.7 | -0.5
CCOC(=O)c1ccccc1NC(=O)COC(=O)c1ccc(C)c(S(=O)(=O)N2CCOCC2)c1 | 10.1 | ? | 1.3 | ?
O=C(CSc1nnc(CNC(=O)c2ccco2)o1)Nc1ccc(F)cc1 | 3.8 | 5161 | 0.3 | -2.4
O=C(c1cccs1)N1CCc2ccccc21 | 1.4 | 21871* | 1.3 | 1.8
O=C(O)c1ccc2nc(-c3ccco3)c(-c3ccco3)nc2c1 | -1.3 | 2572 | -1.4 | -2.1
Cc1ccc(NC(=O)c2cc(S(=O)(=O)N3CCC4(CC3)OCCO4)ccc2F)cc1 | 5.4 | 22105* | 3.1 | 0.4
Cc1ccc(C2=NS(=O)(=O)N(C)C(C(=O)NC3CCCC3)=C2)cc1 | -0.7 | 5789 | 0.5 | -1.7
COc1cc(CNC(=O)C2CC(O)CN2C(=O)Nc2ccccc2)cc(OC)c1OC (stereo not drawn) | -0.6 | 2812 | 0.3 | 2.3
NC(=O)CSc1nnc(-c2cccc(S(=O)(=O)N3CCCCC3)c2)o1 | -5.1 | 3280 | 0.5 | 4.9
Cc1cc(C=C(C#N)C#N)ccc1N1CCCC1 | 14.0 | 3451 | 50.2* | 20.9
SMILES | BoNT-F LC inh | Autofluor counter | BoNT A protease | Anthrax LF inh2
CC1(C)CC(=O)C2=C(C1)OC(N)=C(C#N)C21C(=O)N2CCCc3cccc1c32 (stereo not drawn) | 0.6 | 16191* | 0.9 | -4.6
C=CCn1c(CCNC(=O)c2ccc(Cl)c(Cl)c2)nnc1SCCOc1ccc(OC)cc1 | -2.6 | 21454* | ? | 0.5
CCOc1ccc(CN2CCC(=O)NC2=O)cc1 | 4.3 | 17829* | 5.6 | -9.4
COC(=O)c1ccc2nc(C)c(C)nc2c1 | -0.3 | 20620* | ? | -1.5
COC(=O)c1ccc(NC(=O)CSc2nnc(-c3ccncc3)n2N)cc1 | 4.1 | 20637* | ? | -0.6
OC(COCc1ccccc1)CN1CCN(c2ccccc2F)CC1 (stereo not drawn) | -0.8 | 22811* | 0.8 | -1.5
CCOC(=O)C(=CNc1nc(-c2ccccc2)c(C(=O)Nc2ccc(-c3ccccc3)cc2)s1)C(=O)OCC | -2.1 | 8342 | -4.1 | 1.5
C[C@H](O)[C@@H]1CN2CCc3c([nH]c4ccccc34)[C@@H]2C[C@@H]1N(C)C(=S)NCCc1ccccc1 | -31.5 | 12944 | 37.4* | -1.1
C(=N\n1cnnc1)/c1ccc2c(c1)OCO2 | -2.6 | 24727* | -1.7 | -0.5
COc1ccccc1CNC(=O)c1nn(C)c2c1CS(=O)(=O)c1ccccc1-2 | 5.0 | 4908 | 1.2 | -4.1
COc1ccc(CCNC(=O)CSc2nnc(CNc3ccc(Cl)cc3)o2)cc1OC | 0.2 | 21392* | -0.9 | 0.4
CCCCn1c(CCn2nc(C)c(Br)c2C)n[nH]c1=S | 0.2 | 23887* | -2.0 | -0.3
CC1=C(C(=O)Nc2ccc(Cl)cc2)C(c2cccs2)n2nnnc2N1 (stereo not drawn) | -2.8 | 23559* | ? | -1.5
CCCCn1nc2cc(C(=O)NCc3ccco3)ccc2c1OCC | -5.1 | 2911 | -0.3 | -8.6
Cc1ccc(S(=O)(=O)N2CCCCC2C(=O)O)cc1 (stereo not drawn) | -4.1 | 3393 | 0.2 | 2.0
O=C(CN1C(=O)CC(c2ccco2)Sc2ccccc21)Nc1ccccc1F (stereo not drawn) | -1.4 | 5725 | -0.1 | -0.6
Cc1ccc(Nc2c([N+](=O)[O-])cc(C(=O)N3CC(=O)Nc4ccccc43)cc2[N+](=O)[O-])c(C)c1 | -6.9 | 2763 | -0.7 | -6.7
Cc1ccc(C)n1-c1nccc(-c2cccs2)n1 | 4.2 | 21459* | 3.6 | -2.7
O=C(NCc1ccccc1)C(c1cccs1)N(C(=O)c1csnn1)C1CC1 (stereo not drawn) | -0.6 | 21285* | -0.6 | 1.9
COc1ccc(NS(=O)(=O)c2cccc(C(=O)N3CCN(S(=O)(=O)c4ccccc4)CC3)c2)cc1 | -5.8 | 3480 | -0.5 | 2.1
CC(C)c1ccc(-c2nnn(Cc3nc4ccccc4s3)n2)cc1 | -7.3 | 16755* | -1.6 | -4.4
CCCCOc1ccc(C2C3CN(C(=O)OCC)CC=C3C(C#N)=C(N)C2(C#N)C#N)cc1OC (stereo not drawn) | -1.1 | 23656* | -0.8 | 0.9
COc1c(F)cccc1C1=CC(=O)C[C@H](c2ccc(F)cc2)C1 | -4.3 | 2999 | -0.4 | 0.3
O=C(COc1ccc(Cl)cc1)Nc1cc(NC(=O)COc2ccc(Cl)cc2)cc(C(=O)O)c1 | 0.3 | 4225 | -3.8 | -8.2
O=C(c1ccccc1)c1sc(Nc2ccc3c(c2)OCO3)nc1-c1ccccc1 | 10.6 | 5743 | 9.5 | 7.3
SMILES | BoNT-F LC inh | Autofluor counter | BoNT A protease | Anthrax LF inh2
COC(=O)Nc1ccc2c(c1)N(C(=O)CCN1CCN3CCCC3C1)c1ccccc1S2 (stereo not drawn) | -3.7 | 23102* | ? | -1.3
CC(NC(=O)C1CCN(C(=O)[C@@H]2Cc3ccccc3CN2)CC1)c1ccccc1 (stereo partly drawn) | 5.5 | 4186 | 0.4 | 0.8
Cc1cccc(NC(=O)[C@@H]2CCCN2C(=O)OC(C)(C)C)c1C | -4.9 | 3362 | -4.4 | -15.8
O=C(Nc1ccc(F)c(Cl)c1)Nc1nnc([C@@H]2O[C@H](CO)[C@@H](O)[C@H]2O)s1 | 3.8 | 3805 | -0.2 | -1.7
O=C(c1cnc2n(c1=O)CCS2)N1CCCc2ccccc21 | 3.6 | 22039* | 2.9 | 0.9
O=C(Cn1nc(-c2ccccc2)ccc1=O)Nc1ccc(N2CCN(C(=O)c3ccccc3)CC2)cc1 | 0.3 | 22910* | 0.8 | -1.3
CCCCNC(=O)c1ccc(CS(=O)(=O)c2cccc(C(F)(F)F)c2)o1 | 1.3 | 21163* | 1.6 | 0.9
CC(C)CC(=O)Nc1ccc(C(=O)COC(=O)CN2C(=O)NC3(CCCCC3C)C2=O)cc1 (stereo not drawn) | -4.6 | 5678 | 1.3 | -4.7
CCOc1ccc(OCCC(=O)Nc2ccc3c(c2)OCO3)cc1 | 2.4 | 3959 | -0.4 | 6.5
